# Laboratory results reported in PubChem BioAssay (NCATS).
# Inconclusive results are not listed. A number with no mark means an inactive call. Active and inactive are the calls of the source. Calls follow the shape of the full dose curve.
# Molecular target: Vitamin D3 receptor (Homo sapiens) (UniProt P11473)
# Test: qHTS assay for small molecule antagonists of vitamin D receptor signaling (AID 588541);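 also: receptor activated by calcitriol during compound treatment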
# Settings: HEK293T VDR-UAS-bla, beta-lactamase ratio, antagonist mode; series mostly up to 76.7 µM; activity change, negative = inhibition: at the top concentration
# From the text: NIH Chemical Genomics Center [NCGC]
# U.S. Environmental Protection Agency [EPA]
# National Institutes of Environmental Health Sciences [NIEHS]
# National Toxicology Program [NTP]
# The Vitamin D receptor (VDR) is a member of nuclear hormone receptor superfamily and it plays a critical role in calcium homeostasis and bone metabolism. It plays a role in inducing cell differentiation, inhibiting cell growth and in thrombogenicity. So, VDR that mediates these effects represents a pharmacological target in prevention and treatment of hyperproliferative malignancies, such as cancer and psoriasis, cardiovascular, immunological, inflammatory and renal diseases etc.
# NCGC Assay Protocol Summary
# Using a beta-lactamase reporter-gene under control of Vitamin D receptor (VDR) response element, a cell-based assay [GeneBLAzer (VDR -UAS-bla assay developed by Invitrogen] was used to measure VDR ligands signaling. GeneBLAzer VDR -UAS-bla HEK293T cells were used with assay medium containing 2% charcoal-stripped FBS. The assay was performed in clear bottom black Greiner 1536-well plates. Library compounds were measured for their ability to inhibit the reporter gene activity. Compounds were screened in a titration series in 1536-well format. The fluorescence intensity (405 nm excitation, 460/530 nm emission) was measured using an EnVision plate reader. Data was normalized relative to 1-alpha,25-Dihydroxy vitaminD3 control (50 nM, 100%) and DMSO only wells (basal, 0%). Concentration-response titration points for each compound were fitted to the Hill equation yielding concentrations of half-maximal inhibition (IC50) and maximal response (efficacy) values.
# qHTS protocol for VDR beta-lactamase assay in antagonist mode
# [Step] [Parameter] [Value] [Description]
# 1. Reagent; 5 uL; 2000 cells/well
# 2. Incubation; 37 C for 5 hrs
# 4. Controls (DMSO); 23 nL,
# 5. Agonist (Stimulator); 1uL; 1-alpha,25-Dihydroxy vitaminD3 at 50 nM and 3 nM final concentrations
# 6. Incubation; 37 C for 16 hrs
# 7. Detection reagent; 1 uL of CCF4-dye
# 8. Incubation; RT for 2 hrs
# 9. Detection; Fluorescence; Envision plate reader
# Sequence of Vitamin D3 receptor (Homo sapiens) (P11473 whole entry, looked up): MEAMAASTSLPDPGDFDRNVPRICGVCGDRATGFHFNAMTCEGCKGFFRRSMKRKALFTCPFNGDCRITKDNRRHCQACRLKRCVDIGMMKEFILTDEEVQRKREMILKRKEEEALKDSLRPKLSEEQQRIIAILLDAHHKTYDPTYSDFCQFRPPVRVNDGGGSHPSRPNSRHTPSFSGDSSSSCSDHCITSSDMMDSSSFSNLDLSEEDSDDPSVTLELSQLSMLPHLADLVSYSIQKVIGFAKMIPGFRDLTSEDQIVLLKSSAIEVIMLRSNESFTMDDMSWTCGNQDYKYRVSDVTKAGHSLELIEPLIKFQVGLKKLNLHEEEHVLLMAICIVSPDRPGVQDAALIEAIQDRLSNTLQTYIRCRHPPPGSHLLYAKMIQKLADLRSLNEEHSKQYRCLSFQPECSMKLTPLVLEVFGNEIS
SMILES,"activity change, negative = inhibition [%]",outcome
ClCC(Br)CBr (stereo not given),-0.482,–
Cc1ccc(N)cc1Cl,-6.87,–
CN(C)c1ccccc1,3.57,–
Nc1cccc(Cl)c1,-2.98,–
BrCC(Br)(Br)Br,-0.812,–
CN(C)C(=O)Cl,2.77,–
COP(=S)(OC)SCn1nnc2ccccc2c1=O,-14.8,–
O=C(O)c1cccc(Cl)c1,2.15,–
C=CC(=O)OCC(CC)CCCC (stereo not given),–,inactive
CCN(N=O)C(N)=O,0.682,–
O=[N+]([O-])/C=C/c1ccccc1,2.97,–
COc1ccc(C=O)cc1,3.15,–
CC(C)Br,-0.876,–
c1ccc2c(c1)CCNC2,0.855,–
CCCCNC(=O)n1c(NC(=O)OC)nc2ccccc21,-13.2,–
C=C(C)CCl,-2.4,–
Oc1ccc(Cl)c(Cl)c1,0.398,–
Clc1cccc2ccccc12,1.09,–
COc1cc(-c2ccc(N)c(OC)c2)ccc1N,–,inactive
O=C(O)CBr,-2.18,–

SMILES,"activity change, negative = inhibition [%]",outcome
CCCCCOC(=O)c1ccccc1C(=O)OCCCCC,–,inactive
C=CCOCC1CO1 (stereo not given),3.15,–
O=C(Cl)c1ccccc1F,-1.79,–
c1ccc(N=NNc2ccccc2)cc1,–,inactive
ClP(Cl)(Cl)(Cl)Cl,1.56,–
Cc1cc(C)cc(OP(=O)(Oc2cc(C)cc(C)c2)Oc2cc(C)cc(C)c2)c1,-0.806,–
C[N+](=O)[O-],-3.65,–
C=CC(=O)OCC(C)C,-7.32,–
Brc1ccc(Oc2ccc(Br)cc2Br)c(Br)c1,-0.623,–
Cc1coc2c1CCC(C)C2 (stereo not given),-0.317,–
CC(Cl)(Cl)Cl,–,inactive
c1ccoc1,0.714,–
CCC(Cl)[N+](=O)[O-] (stereo not given),-7.31,–
CCC[N+](=O)[O-],4.7,–
O=c1ccc(=O)[nH][nH]1,–,inactive
CNC(=O)O/N=C/C(C)(C)S(C)=O (stereo not given),–,inactive
ClC=CCl,-4.01,–
CCOP(=S)(OCC)Oc1nc(Cl)c(Cl)cc1Cl,–,inactive
O=[N+]([O-])c1cc(Cl)c(Cl)cc1Cl,1.5,–
c1ccc(C2CO2)cc1 (stereo not given),-0.0691,–
